Drawing on PubChem BioAssay (NCATS), this text covers outcome and Potency for 13 compounds.

The nature of test [1]: qHTS assay for measurement of the activity of small molecule inhibitors on Zika virus induced Caspase-3 activity in human astrocytoma cells (AID 1224859). An outline of the steps: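 A cell-based luminescent caspase-3/7 assay used SNB-19 cells infected with ZIKV (2 FFU/cell) for 6 h following 1 h compound pretreatment.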
The nature of test [2]: qHTS assay to identify small molecule inhibitors of chordoma cells - UCH-1 (AID 1259355). Further: nearly all actives have a fitted effect of over 55% in size. Further: potency means the concentration at half of the fitted maximal effect; series mostly up to about 46 µM. An outline of the steps: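 Screening used approved and investigational drugs in 15-point titration against 800 seeded cells per well. A fixed combination of auranofin with camptothecin, doxorubicin, rubitecan and topotecan followed compound addition, and growth was scored by CellTiter-Glo after 48hr.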

A short description of test [3]: P-glycoprotein substrates identified in KB-8-5-11 adenocarcinoma cell line, qHTS therapeutic library screen (AID 1346987). Further: nearly all actives have a fitted effect of over 65% in size. Further: potency means the concentration at half of the fitted maximal effect. An outline of the steps: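 Human cervical adenocarcinoma KB-8-5-11 cells, selected in colchicine to over-express P-gp and assayed without it, were exposed for 72 h to titrated compounds. An ATP-based luminescent viability signal gave AC50.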
The nature of test [4]: NS1 protein of Zika virus - qHTS assay to identify small molecule inhibitors in human HEK 293 cells (AID 1347053). Further: series mostly up to about 46 µM; nearly all actives have a fitted effect of over 55% in size. An outline of the steps:
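Read-out is a two-antibody TR-FRET for ZIKV NS1, normalized between uninfected cells and infected cells. Compound added 1 h before MR766 infection at MOI 0.5; human HEK 293 cells incubated 24 h, 37 C.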
On the technique in general: qHTS replaces the single test concentration by a dilution series.

Test [5] is described as follows: qHTS of pediatric cancer cell lines to identify multiple opportunities for drug repurposing: Primary screen for TC32 cells (AID 1347089). Further: nearly all actives have a fitted effect of over 60% in size. Further: potency means the concentration at half of the fitted maximal effect. In short, it runs like this:
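Luminescent ATP read-out (CellTiter-Glo) of metabolically active TC32 cells after 48 h exposure. Concentration-response curves came from 11-point (MIPE, 0.78 nM–46 µM) or 8-point (NPC, 0.59 nM–46 µM) primary titrations; follow-up used 11 points.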

Test [6] in a line: qHTS of pediatric cancer cell lines to identify multiple opportunities for drug repurposing: Primary screen for DAOY cells (AID 1347090). Further: nearly all actives have a fitted effect of over 55% in size. Further: potency means the concentration at half of the fitted maximal effect. An outline of the steps: (§1)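 Viability measured as metabolically active cells via CellTiter-Glo luminescence following 48 hours of compound exposure, 11-point dilutions in confirmatory testing. 500-1,000 cells/well plated 5 hours before dosing; controls were DMSO and 2.3 µM bortezomib.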

The nature of test [7]: qHTS of pediatric cancer cell lines to identify multiple opportunities for drug repurposing: Primary screen for SJ-GBM2 cells (AID 1347091). Further: potency means the concentration at half of the fitted maximal effect. An outline of the steps: as §1
Test [8] is described as follows: qHTS of pediatric cancer cell lines to identify multiple opportunities for drug repurposing: Primary screen for A673 cells (AID 1347092). Further: nearly all actives have a fitted effect of over 45% in size. Further: potency means the concentration at half of the fitted maximal effect. In short, it runs like this: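 Cell viability of A673 measured by CellTiter-Glo ATP luminescence after 48 hours compound exposure. Dilution series spanned 0.78 nM to 46 µM (MIPE, 11-point) or 0.59 nM to 46 µM (NPC, 8-point); bortezomib 2.3 uM positive control.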

Test [9] in a line: qHTS of pediatric cancer cell lines to identify multiple opportunities for drug repurposing: Primary screen for BT-37 cells (AID 1347094). Further: potency means the concentration at half of the fitted maximal effect. In short, it runs like this:
(§2)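 Following a 5-hour attachment period, cells at 500-1,000/well received compounds and were cultured for 48 hours. CellTiter-Glo was added and luminescence read to estimate viable, metabolically active cells.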

The nature of test [10]: qHTS of pediatric cancer cell lines to identify multiple opportunities for drug repurposing: Primary screen for NB-EBc1 cells (AID 1347095). Further: potency means the concentration at half of the fitted maximal effect. An outline of the steps: as §2
Test [11] is described as follows: qHTS of pediatric cancer cell lines to identify multiple opportunities for drug repurposing: Primary screen for SK-N-MC cells (AID 1347093). Further: series mostly up to about 46 µM. An outline of the steps: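 Metabolically active cells were quantified by ATP-dependent luminescence (CellTiter-Glo, 15 min at room temperature) following 48 h treatment. Cells had been plated at 500-1,000 per well and settled for 5 h beforehand.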

Inconclusive results are not listed. Active and inactive are the calls of the source. The call rests on the fitted dose curve; in most records, active means well fitted curve in the direction sought with a large enough effect; inconclusive means small, poorly fitted or top-dose-only effect, or another doubt; inactive means no such curve, though single readings can be large; an effect the other way counts as inactive or inconclusive.

Regarding `CCCCC(CC)CN1CN(CC(CC)CCCC)CC(C)(N)C1` (centres undefined), the call in [1] was inactive. The Potency result in test [2], in [3], in [4], in test [5], in test [6] and in test [7] was “inactive” each time. Moreover, the Potency entry in [8], in test [9] and in test [10] was “inactive” in each case.

As to `O=C(CN1CCN(Cc2ccc3c(c2)OCO3)CC1)N1c2ccccc2Sc2ccccc21`, the outcome in test [1] was inactive. Further, the Potency entry in test [2], in [4], in [5], in test [6], in test [7] and in [8] was “inactive” throughout. Also, the Potency result in test [11], in test [9] and in [10] was “inactive” throughout.

On to `CC(=O)Nc1ccc(OC(=O)c2ccccc2OC(C)=O)cc1`, for which the compound was called inactive in test [1]. The Potency entry in test [2], in test [3], in test [4], in test [5], in test [6] and in test [7] was “inactive” throughout. Further, the Potency result in [8], in test [11], in test [9] and in test [10] was “inactive” each time.

For the compound `COc1ccc(S(=O)(=O)N2c3ccc(Cl)cc3[C@@](O)(c3ccccc3Cl)[C@H]2C(=O)N2CCC[C@@H]2C(N)=O)cc1OC`, the outcome in test [1] was inactive. Further, the Potency result in [2], in test [3], in [4], in test [5], in test [7] and in test [8] was “inactive” each time. The Potency entry in test [9] and in [10] was “inactive” throughout.

For the compound `CCOc1ccccc1OCCN[C@H](C)Cc1ccc(OC)c(S(N)(=O)=O)c1`, the call in test [1] was inactive. The Potency result in [2], in test [3], in test [4], in test [5], in test [6] and in [8] was “inactive” in each case. The Potency result in [11], in test [9] and in test [10] was “inactive” in each case.

`CCOC(=O)[C@H](CCc1ccccc1)N[C@@H](C)C(=O)N1[C@H](C(=O)O)C[C@@H]2CCC[C@@H]21`: in test [1], the result was inactive. In addition, the Potency entry in test [2], in test [3], in [4], in test [5], in [6] and in [7] was “inactive” throughout. Besides, the Potency entry in test [8], in test [9] and in test [10] was “inactive” throughout.

In the case of `Oc1c(Cl)cc(Cl)c(Cl)c1Cc1c(O)c(Cl)cc(Cl)c1Cl`, the call in [1] was inactive. Also, the Potency was 25.1 µM (active) in test [2]; 2.06 µM (active) in test [3]; 7.45 µM (active) in test [5]; 8.41 µM (active) in test [6]; 4.22 µM (active) in test [7]; 21.1 µM (active) in [8]. Besides, the results for the Potency in test [9] and in test [10] were 9.78 µM (active) and 4.73 µM (active), respectively. Moreover, in [4], the Potency entry is “inactive”.

As to `C=C[C@H]1CN2CC[C@H]1C[C@H]2[C@H](O)c1ccnc2ccc(OC)cc12`, the result in test [1] was inactive. The Potency entry in test [2], in test [3], in [4], in test [5], in test [6] and in test [8] was “inactive” in each case. Besides, the Potency result in test [9] and in [10] was “inactive” in each case.

Regarding `N[C@H](C(=O)O)[C@@H](O)c1ccc(O)c(O)c1`, the result in [1] was inactive. Moreover, the Potency entry in test [2], in test [3], in [4], in test [5], in test [6] and in [7] was “inactive” each time. The Potency result in test [8], in test [9] and in test [10] was “inactive” in each case.

Take `CC1(COc2ccc(CC3SC(=O)NC3=O)cc2)CCCCC1` (centres undefined): the outcome in test [1] was inactive. The Potency result in test [2], in test [3], in [4], in [5], in [6] and in [8] was “inactive” throughout. The Potency result in [11], in test [9] and in [10] was “inactive” throughout.

On to `CCCCCCCC/C=C\CCCCCCCCN`, for which the compound was called inactive in test [1]. The Potency result in test [2], in [3], in [4], in [5], in [6] and in [7] was “inactive” in each case. The Potency entry in test [8], in test [11], in test [9] and in test [10] was “inactive” in each case.

Regarding `CN1CCN(C2=Nc3ccccc3Sc3ccc(Cl)cc32)CC1`, the compound was called inactive in test [1]. The Potency entry in test [2], in [4], in [5], in test [6], in test [7] and in [8] was “inactive” each time. Moreover, the Potency result in test [11], in test [9] and in [10] was “inactive” each time.

Take `CC1(C)OC[C@@H]2O[C@@]3(C(=O)O)OC(C)(C)O[C@H]3[C@@H]2O1`: in test [1], the result was inactive. In addition, the Potency entry in test [2], in [3], in test [4], in test [5], in test [7] and in [8] was “inactive” each time. The Potency result in [9] and in [10] was “inactive” each time.
